Measured values from PubChem BioAssay (Tox21).
Calls of active or inactive are those of the source. Where a call stands in place of a potency, no number is given. Calls follow the shape of the full dose curve.

The molecules below were run against Gonadotropin-releasing hormone receptor (Homo sapiens) (UniProt P30968) (assay: Human gonadotropin-releasing hormone receptor (GnRHR) small molecule agonists, calcium flux assay in GnRHR-HEK293 cells (AID 1920063; also: nearly all actives have a fitted effect of over 35% in size)). Conditions: calcium flux fluorescence, agonist mode; series mostly up to 57.6 µM.
Sequence of Gonadotropin-releasing hormone receptor (Homo sapiens) (P30968 whole entry, looked up): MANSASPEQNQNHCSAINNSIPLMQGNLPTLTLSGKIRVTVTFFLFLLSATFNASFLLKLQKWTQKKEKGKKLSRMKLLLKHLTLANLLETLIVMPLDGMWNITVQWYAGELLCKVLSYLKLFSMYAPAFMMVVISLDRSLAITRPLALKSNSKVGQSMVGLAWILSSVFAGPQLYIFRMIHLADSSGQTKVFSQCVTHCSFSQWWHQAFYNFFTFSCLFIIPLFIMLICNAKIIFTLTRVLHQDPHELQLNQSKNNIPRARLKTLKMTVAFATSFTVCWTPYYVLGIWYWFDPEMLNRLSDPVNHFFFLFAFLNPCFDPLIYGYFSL
Outline: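 Cells: HEK293 stably expressing human GnRHR. Steps: overnight (18 h) culture, 1 h calcium dye loading at 37 C, compound addition, kinetic fluorescence read at 480/540 nm. Each compound tested at 15 concentrations in triplicate.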

| SMILES | Potency | activity change |
| --- | --- | --- |
| O=C(O)c1cc(C(=O)O)c(C(=O)O)cc1C(=O)O | inactive | – |
| O=S(=O)(O)c1ccc(N=Nc2c(O)ccc3ccccc23)cc1 | inactive | – |
| COS(=O)(=O)C(F)(F)F | inactive | – |
| O=C(NS(=O)(=O)/C=C/c1ccccc1)c1ccc(F)cc1Cl | inactive | – |
| CC(C)(Sc1cc(C(C)(C)C)c(O)c(C(C)(C)C)c1)Sc1cc(C(C)(C)C)c(O)c(C(C)(C)C)c1 | inactive | – |
| Nc1c(N=Nc2ccc(-c3ccc(N=Nc4cc(S(=O)(=O)O)c5ccccc5c4N)cc3)cc2)cc(S(=O)(=O)O)c2ccccc12 | inactive | – |
| CC(C)NCCCC1(C(N)=O)c2ccccc2-c2ccccc21 | inactive | – |
| CCCCCc1ccc(N)cc1 | inactive | – |
| CC/C=C\CCOC(=O)c1ccccc1O | inactive | – |
| CCCCCCCCCCCCCCNCCO | inactive | – |
| O=C1OC(O)C(C(Cl)Cl)=C1Cl (configuration not stated) | inactive | – |
| Cc1cc2c(s1)Nc1ccccc1N=C2N1CCN(C)CC1 | inactive | – |
| CC1(C)CC(OC(=O)CCCCCCCCC(=O)OC2CC(C)(C)NC(C)(C)C2)CC(C)(C)N1 | – | 1.96% [at 11.8 µM, active compounds read high] (inactive) |
| C=CC(=O)OCCOCCOC(=O)C=C | inactive | – |
| FC(F)(F)C(F)(F)C(F)(F)C(F)(F)C(F)(F)C(F)(F)C(F)(F)C(F)(F)Br | inactive | – |
| C=CC(=O)OCCOCC(CC)(COCCOC(=O)C=C)COCCOC(=O)C=C | inactive | – |
| C[C@H]1O[C@H](O[C@H]2[C@H](O)[C@@H](O)[C@@H](O[C@H]3[C@H](O)[C@@H](O)[C@H](O)O[C@@H]3CO)O[C@@H]2CO)[C@H](O)[C@@H](O)[C@@H]1N[C@H]1C=C(CO)[C@@H](O)[C@H](O)[C@H]1O | inactive | – |
